Experimental data from PubChem BioAssay (NCI).
Compounds without any hit were thinned out: in the full panel of roughly 83,000, 20% have a hit.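 A percent growth of 40 corresponds to 60% growth inhibition; 0 means no net growth; -100 means all cells died. Active threshold: below 10.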 Unmarked numbers belong to inactive results. Active and inactive are the calls of the source.

Legend:
Assay in all cases: NCI-60 one-dose screen, 48 h (100 = growth as untreated, 0 = no growth, -100 = all killed)
Details in all cases: 10 µM unless noted
HCT-15 colon = system: HCT-15 colon
HT29 colon = system: HT29 colon
SNB-75 CNS = system: SNB-75 CNS
SNB-19 CNS = system: SNB-19 CNS
PC-3 prostate = system: PC-3 prostate
SK-MEL-5 melanoma = system: SK-MEL-5 melanoma
UACC-62 melanoma = system: UACC-62 melanoma
LOX IMVI melanoma = system: LOX IMVI melanoma
SK-MEL-28 melanoma = system: SK-MEL-28 melanoma
U251 CNS = system: U251 CNS

| SMILES | growth (HCT-15 colon) | growth (HT29 colon) | growth (SNB-75 CNS) | growth (SNB-19 CNS) | growth (PC-3 prostate) | growth (SK-MEL-5 melanoma) | growth (UACC-62 melanoma) | growth (LOX IMVI melanoma) | growth (SK-MEL-28 melanoma) | growth (U251 CNS) [%] |
| --- | --- | --- | --- | --- | --- | --- | --- | --- | --- | --- |
| c1ccc(-c2c(-c3ccccc3)[n+](Cc3ccc4ccccc4c3)c(-c3ccc(-c4nc5ccccc5s4)cc3)n2Cc2ccc3ccccc3c2)cc1 | -91.5% (active) | -85.5% (active) | -78.8% (active) | -97.6% (active) | -88.8% (active) | -98.3% (active) | -75.2% (active) | -98.3% (active) | -88.3% (active) | – |
| COc1ccc(Nc2nc(SC)nc(-c3cccc([N+](=O)[O-])c3)c2C#N)cc1 | 78.6% | 70.3% | 10.3% | 79% | 75.8% | 70.9% | 69.5% | 70.8% | 84.9% | – |
| Cc1cc(N2CCOCC2)nc(NCc2cc(Nc3ccnc4cc(Cl)ccc34)ccc2F)n1 | -81.9% (active) | -28.5% (active) | -20.3% (active) | -22.9% (active) | -30% (active) | -98.3% (active) | -83.6% (active) | -68.4% (active) | -73.1% (active) | – |
| COc1ccc(C(=O)/C=C/c2cccnc2Nc2cc(OC)c(OC)c(OC)c2)cc1 | 18.1% | 15.1% | 21.2% | 36.3% | – | – | 50% | – | 71.5% | 13 |
| Cc1nc2ccccc2n1C(=O)C[C@@H]1NC(=S)NC1=O | 93% | 105% | 74.1% | 98.3% | 105% | 100% | 97.1% | 95.3% | – | – |
| COc1ccc(-c2nc3ccc(-c4nc5ccc(N6CCN(c7ccccc7)CC6)cc5[nH]4)cc3[nH]2)cc1OC | 15.8% | -91% (active) | 45.6% | -1.62% (active) | -31.5% (active) | 43.4% | 41.6% | -91.8% (active) | -47.5% (active) | – |
| N#C/C(=C\c1ccc(-c2cc(C(F)(F)F)ccc2Cl)o1)c1nc(-c2ccco2)cs1 | 103% | 101% | 70% | 95.2% | 99.5% | 97.5% | 78.9% | 99.5% | – | – |
| CSc1nc(Nc2cccc(NC(=O)CCl)c2)c(C#N)c(-c2cccc([N+](=O)[O-])c2)n1 | 17.5% | 17.7% | 30.5% | 83.5% | 30.5% | 34.3% | 41% | -69.2% (active) | 102% | – |
| COc1ccc(C(=O)COc2ccc(/C=C3\Oc4ccc(OC)cc4C3=O)cc2)cc1 | 102% | 110% | 101% | 92.7% | – | – | 90.1% | 77.3% | 137% | 93 |
| COc1ccc(-c2nc3ccc(-c4nc5ccc(N6CCN(c7ccncc7)CC6)cc5[nH]4)cc3[nH]2)cc1OC | 88.7% | 22.6% | 52.8% | 40.9% | 54.8% | 14.1% | 17.5% | 16.9% | 19.1% | – |
| O=C1CSC(=S)N1CCc1ccc(O)cc1 | 59.3% | 107% | 71.3% | 93% | – | – | 87.5% | 77.1% | 101% | 100 |
| CC/C=C\C[C@H](O)C/C=C1/C(=O)C=C[C@@]1(C)C/C=C\CCCC(=O)OC | 101% | 110% | 99.1% | 101% | 96.1% | – | – | – | – | – |
| O=C(N=Nc1c(O)[nH]c2ccc(Br)cc12)c1cc(-c2ccccc2)on1 | 103% | 97% | 58.4% | 102% | 100% | 99.9% | 103% | 94.8% | 106% | – |
| O=C(N/N=C/c1ccccc1O)c1ccccc1Nc1ccnc(C(F)(F)F)c1 | 24.6% | 41.3% | 20.7% | 21.8% | – | – | -19.1% (active) | 7.93% (active) | 28.3% | 18.8 |
| C=C(C)[C@@H]1CC[C@]2(C(N)=O)CC[C@]3(C)[C@H](CC[C@@H]4[C@@]5(C)C/C(=C/c6ccco6)C(=O)C(C)(C)[C@@H]5CC[C@]43C)[C@@H]12 | 86.9% | 98.5% | 89.5% | 94.5% | 75.7% | 96.5% | 80.2% | 88.4% | 99.6% | – |
| Cn1c(O)c(N=NC(=O)c2cc(-c3ccccc3)on2)c2ccccc21 | 101% | 105% | 58.5% | 98.2% | 103% | 99.3% | 98.9% | 92.2% | 107% | – |
| COc1cc(/C=C/c2cc(O)c3cc(C(C)=O)c(=O)oc3c2)cc2c1O[C@]1(C)CC[C@@H](O)C(C)(C)[C@H]1C2 | 14.4% | 60.5% | -8.02% (active) | 48.1% | 27.4% | -96.8% (active) | -11.7% (active) | 18.8% | -0.116% (active) | – |
| c1ccc(-c2cc3n4c(-c5ccccc5)nn(-c5ccccc5)c4cnc-3n2)cc1 | 86.2% | 44.3% | -8.19% (active) | 75.9% | – | – | 45.7% | 57.1% | 63.3% | 26.4 |
| N#Cc1c(N)n(CCNC(=O)c2ccccc2)c2nc3ccccc3nc12 | 111% | 104% | 116% | 119% | – | – | 103% | 113% | 123% | 115 |
| NC(=NCCCC1(c2ccccc2)CCCC1)Nc1ccc(Cl)cc1 | 28.9% | -15.4% (active) | 41.1% | 55.9% | 43.3% | – | – | – | – | – |
| O=C1CC[C@H](c2ccc(O)c3c2C(=O)[C@@H]2O[C@@H]2C3=O)c2cccc(O)c21 | 42.5% | -17.2% (active) | 81.3% | 92% | – | – | 39.4% | -62.6% (active) | -7.72% (active) | 78.7 |
| CSc1nc(-c2cccc(NC(=O)CCl)c2)c(C#N)c(=O)n1C | 11% | -33.7% (active) | 54% | 86.6% | 77.5% | 79.4% | 60.4% | -91.6% (active) | 87.3% | – |
| COc1ccc(-c2nc3ccc(-c4nc5ccc(N6CCN(C)CC6)cc5[nH]4)cc3[nH]2)cc1OC | 91% | 49.4% | 54% | 90.3% | 62.8% | 26.3% | 19.2% | 43.9% | – | – |
| N=C(N)c1ccc(-c2ccc(-c3ccc4ccccc4c3)s2)s1 | -82.4% (active) | -60.5% (active) | 89.3% | -40.4% (active) | 71.9% | 84.4% | -6.73% (active) | -56.6% (active) | 92.8% | – |
| O=S(=O)(Nc1ccc(I)cc1F)c1ccc(-c2cnc(C3CC3)o2)cc1 | 25.5% | 15.9% | 15.4% | 62.8% | 68% | 62.8% | 32.8% | 52.5% | 61.7% | – |
| CON1C(=O)CC[C@]2(C)[C@H]3CC[C@@H]4C([C@@]5(C)CCC(=O)O5)CC[C@@]4(C)[C@]3(C)CC[C@H]2C1(C)C (stereo not given in full) | 99.8% | 94.6% | 71.5% | 96.5% | 87.4% | 98.4% | 87.2% | 95.1% | 107% | – |
| O=C(N/N=C/c1c[nH]c2ccccc12)c1cc(-c2ccccc2)on1 | 71.2% | 102% | 67% | 89.8% | 88% | 91.3% | 62.8% | – | 106% | – |
| COc1cccc(-c2nc3sccn3c2-c2ccnc(NCCCNS(=O)(=O)c3cccc(Cl)c3)c2)c1 | 28.7% | 54.5% | 51.8% | 66.3% | 21.7% | -12.5% (active) | -7.03% (active) | 35.6% | 67.4% | – |
| Cc1ccc(NS(=O)(=O)c2ccc(-c3cnc(C4CC4)o3)cc2)cc1C | 19.5% | -10.4% (active) | -7.43% (active) | 46.8% | 22.7% | -3.9% (active) | 24.1% | 39.4% | 66% | – |
| O=C(/C=C/c1cccc([N+](=O)[O-])c1)c1ccc(O)c(CN2CCN(c3cc4c(cc3F)c(=O)c(C(=O)O)cn4C3CC3)CC2)c1 | -40.1% (active) | -23.6% (active) | 31.1% | 47.2% | 18.4% | 46.1% | 53% | -93.5% (active) | 46.4% | – |
